This is an account of results in publication PMC7862700, “An all-to-all approach to the identification of sequence-specific readers for epigenetic DNA modifications on cytosine”.

Assay in all cases: DAPPL (digital affinity profiling via proximity ligation, sequencing); 10 mM Tris-HCl pH 7.5, 50 mM NaCl, 1 mM DTT, 4% glycerol, room temperature, 30 min; GST-TFs on glutathione beads, 16-mer random dsDNA library, 0.1% formaldehyde crosslink after washing; high values mean tight binding
What all share (settings): protein: recombinant; tags: N-terminal GST; dsDNA, one strand shown

In assay [1] the target is T1, ERF (Homo sapiens, UniProt P50548 1-548).
T1 sequence: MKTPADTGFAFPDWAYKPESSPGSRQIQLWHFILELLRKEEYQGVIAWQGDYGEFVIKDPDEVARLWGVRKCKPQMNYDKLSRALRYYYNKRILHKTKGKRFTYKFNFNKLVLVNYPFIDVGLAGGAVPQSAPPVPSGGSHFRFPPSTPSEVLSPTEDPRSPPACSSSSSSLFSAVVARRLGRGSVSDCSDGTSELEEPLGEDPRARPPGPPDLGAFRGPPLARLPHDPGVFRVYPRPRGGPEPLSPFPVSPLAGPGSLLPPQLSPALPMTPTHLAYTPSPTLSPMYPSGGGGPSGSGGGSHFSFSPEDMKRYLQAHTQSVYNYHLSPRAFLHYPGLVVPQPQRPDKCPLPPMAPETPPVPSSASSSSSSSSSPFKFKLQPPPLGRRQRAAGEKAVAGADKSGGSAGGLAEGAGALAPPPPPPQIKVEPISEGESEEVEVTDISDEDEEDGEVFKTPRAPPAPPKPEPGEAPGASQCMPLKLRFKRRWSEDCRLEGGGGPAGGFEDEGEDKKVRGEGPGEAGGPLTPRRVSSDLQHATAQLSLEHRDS
The method in brief: (§1)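 GST fusions of human transcription factors were expressed in yeast and captured with glutathione beads. Once given DNA barcodes and pooled alongside a tag-only sample, they were incubated for 30 min at room temperature with 200 nmole of a random double-stranded 16-mer DNA library in Tris/NaCl/DTT/glycerol buffer, then washed, crosslinked (0.1% formaldehyde), proximity-ligated, PCR-amplified and sequenced on an Illumina NextSeq500. The binding signal of each hexamer is its read frequency for a factor divided by its frequency for the tag-only sample.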

In assay [2] the target is T2, ETS2 (Homo sapiens, UniProt P15036 1-469).
T2 sequence: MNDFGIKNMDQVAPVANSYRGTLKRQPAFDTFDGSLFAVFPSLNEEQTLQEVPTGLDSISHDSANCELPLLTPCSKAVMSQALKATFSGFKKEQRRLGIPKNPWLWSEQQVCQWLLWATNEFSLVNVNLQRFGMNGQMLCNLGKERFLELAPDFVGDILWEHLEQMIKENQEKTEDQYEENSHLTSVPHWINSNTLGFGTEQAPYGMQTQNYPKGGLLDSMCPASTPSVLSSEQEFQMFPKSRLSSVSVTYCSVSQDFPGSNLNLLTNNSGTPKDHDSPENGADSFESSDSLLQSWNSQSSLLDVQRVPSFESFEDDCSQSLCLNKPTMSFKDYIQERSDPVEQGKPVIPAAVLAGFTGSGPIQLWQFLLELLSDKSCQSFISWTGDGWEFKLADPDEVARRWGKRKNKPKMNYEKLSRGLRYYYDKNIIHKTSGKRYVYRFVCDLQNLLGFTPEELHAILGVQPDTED
The method in brief: as §1

Assay [3] concerns the target T3, ETV7 (Homo sapiens, UniProt Q9Y603 1-341).
T3 sequence: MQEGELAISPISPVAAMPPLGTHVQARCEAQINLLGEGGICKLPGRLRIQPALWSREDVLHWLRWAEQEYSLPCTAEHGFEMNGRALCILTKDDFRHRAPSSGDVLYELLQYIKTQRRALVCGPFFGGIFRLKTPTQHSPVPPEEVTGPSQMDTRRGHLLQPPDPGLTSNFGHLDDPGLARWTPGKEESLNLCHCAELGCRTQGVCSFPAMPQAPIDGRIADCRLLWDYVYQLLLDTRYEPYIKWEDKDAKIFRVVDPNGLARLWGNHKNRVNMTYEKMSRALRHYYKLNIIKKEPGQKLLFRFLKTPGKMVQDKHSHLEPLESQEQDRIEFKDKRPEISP
The gist of the method:
as §1

For assay [4], the target named is ETV6 (Homo sapiens, UniProt P41212 1-452). The method in brief: as §1
In assay [5] the target is T4, ETV3L (Homo sapiens, UniProt Q6ZN32 1-361).
T4 sequence: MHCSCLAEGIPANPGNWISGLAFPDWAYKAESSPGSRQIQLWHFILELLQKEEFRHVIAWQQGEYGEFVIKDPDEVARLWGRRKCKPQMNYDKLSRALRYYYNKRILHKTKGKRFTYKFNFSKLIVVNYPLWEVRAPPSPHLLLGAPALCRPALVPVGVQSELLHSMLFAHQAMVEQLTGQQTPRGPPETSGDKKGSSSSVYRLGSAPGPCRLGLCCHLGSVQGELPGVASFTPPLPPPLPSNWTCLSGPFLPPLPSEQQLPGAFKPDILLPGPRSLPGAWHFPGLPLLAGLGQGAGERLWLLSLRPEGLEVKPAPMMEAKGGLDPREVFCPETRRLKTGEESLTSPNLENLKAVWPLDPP
The method in brief: as §1

Assay [6] has as its target T5, ETV3 (Homo sapiens, UniProt P41162-2 1-143).
T5 sequence: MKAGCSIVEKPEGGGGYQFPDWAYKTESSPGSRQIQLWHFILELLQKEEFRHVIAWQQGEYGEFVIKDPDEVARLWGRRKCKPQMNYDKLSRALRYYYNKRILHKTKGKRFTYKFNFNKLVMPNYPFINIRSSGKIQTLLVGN
The gist of the method: as §1

The target in assay [7] is T6, SPDEF (Homo sapiens, UniProt O95238 1-335).
T6 sequence: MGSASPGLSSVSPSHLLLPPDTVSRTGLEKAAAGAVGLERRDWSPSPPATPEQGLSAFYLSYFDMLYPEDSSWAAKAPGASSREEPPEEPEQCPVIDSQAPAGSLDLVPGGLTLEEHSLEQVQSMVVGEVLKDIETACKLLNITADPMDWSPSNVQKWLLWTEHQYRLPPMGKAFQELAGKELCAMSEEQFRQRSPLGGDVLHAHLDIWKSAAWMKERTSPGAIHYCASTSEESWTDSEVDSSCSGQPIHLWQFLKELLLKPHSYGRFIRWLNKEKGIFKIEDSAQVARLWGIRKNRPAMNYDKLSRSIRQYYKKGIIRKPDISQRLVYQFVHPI
The gist of the method:
as §1

Assay [8] deals with T7, ELF5 (Homo sapiens, UniProt Q9UKW6-2 1-255).
T7 sequence: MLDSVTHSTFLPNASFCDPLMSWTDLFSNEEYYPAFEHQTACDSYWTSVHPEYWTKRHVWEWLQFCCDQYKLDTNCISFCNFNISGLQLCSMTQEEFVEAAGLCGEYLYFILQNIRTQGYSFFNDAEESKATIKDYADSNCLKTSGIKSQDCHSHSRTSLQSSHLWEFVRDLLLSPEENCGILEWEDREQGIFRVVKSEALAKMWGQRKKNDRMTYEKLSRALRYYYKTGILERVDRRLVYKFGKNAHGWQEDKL
The gist of the method: as §1

Sequence of ETV6 (P41212 whole entry): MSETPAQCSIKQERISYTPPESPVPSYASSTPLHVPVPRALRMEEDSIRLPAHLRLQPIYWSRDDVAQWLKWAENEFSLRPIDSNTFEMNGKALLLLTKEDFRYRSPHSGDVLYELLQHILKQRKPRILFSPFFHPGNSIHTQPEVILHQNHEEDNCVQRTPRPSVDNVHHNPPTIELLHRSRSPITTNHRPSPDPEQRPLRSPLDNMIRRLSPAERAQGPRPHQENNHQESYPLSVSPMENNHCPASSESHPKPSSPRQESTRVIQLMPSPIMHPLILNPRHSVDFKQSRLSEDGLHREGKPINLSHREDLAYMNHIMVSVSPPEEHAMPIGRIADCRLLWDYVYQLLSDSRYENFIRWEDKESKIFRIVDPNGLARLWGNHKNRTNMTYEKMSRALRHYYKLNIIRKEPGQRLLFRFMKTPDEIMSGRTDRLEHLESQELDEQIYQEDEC

Take TGCTGT: the binding signal is 1.08 fold enrichment (6-mer frequency, TF over GST control) in assay [1]; 1.15 fold enrichment (6-mer frequency, TF over GST control) in assay [2]; 1.13 fold enrichment (6-mer frequency, TF over GST control) in assay [3]; 1.03 fold enrichment (6-mer frequency, TF over GST control) in assay [4].

Consider GTTAAA, for which the binding signal in assay [1] is 1.09 fold enrichment (6-mer frequency, TF over GST control); in assay [5], 1.04 fold enrichment (6-mer frequency, TF over GST control); in assay [6], 1.04 fold enrichment (6-mer frequency, TF over GST control); in assay [4], 1.08 fold enrichment (6-mer frequency, TF over GST control).

Take TAAGGT: the binding signal in assay [1] is 1.06 fold enrichment (6-mer frequency, TF over GST control); in assay [2], 1.06 fold enrichment (6-mer frequency, TF over GST control); in assay [7], 1.15 fold enrichment (6-mer frequency, TF over GST control); in assay [3], 1.04 fold enrichment (6-mer frequency, TF over GST control); in assay [8] it was 1.05 fold enrichment (6-mer frequency, TF over GST control); in assay [6], 1.11 fold enrichment (6-mer frequency, TF over GST control). The binding signal in assay [4] is 1.08 fold enrichment (6-mer frequency, TF over GST control).

On to GGCTTG, for which the binding signal in assay [1] was 1.01 fold enrichment (6-mer frequency, TF over GST control); in assay [2], 1.06 fold enrichment (6-mer frequency, TF over GST control); in assay [3], 1.14 fold enrichment (6-mer frequency, TF over GST control).

In the case of CGACGT, the binding signal is 1.17 fold enrichment (6-mer frequency, TF over GST control) in assay [1]; 1.05 fold enrichment (6-mer frequency, TF over GST control) in assay [2]; 1.02 fold enrichment (6-mer frequency, TF over GST control) in assay [7]; 1.2 fold enrichment (6-mer frequency, TF over GST control) in assay [3]; 1.11 fold enrichment (6-mer frequency, TF over GST control) in assay [8]; 1.09 fold enrichment (6-mer frequency, TF over GST control) in assay [6]. In addition, in assay [4], the binding signal is 1.08 fold enrichment (6-mer frequency, TF over GST control).

On to CAGATG, for which the binding signal is 1.11 fold enrichment (6-mer frequency, TF over GST control) in assay [1]; 1.05 fold enrichment (6-mer frequency, TF over GST control) in assay [2]; 1.13 fold enrichment (6-mer frequency, TF over GST control) in assay [3]; 1.02 fold enrichment (6-mer frequency, TF over GST control) in assay [6]; 1.03 fold enrichment (6-mer frequency, TF over GST control) in assay [4].

With TAAAGC, the binding signal is 1.13 fold enrichment (6-mer frequency, TF over GST control) in assay [1]; 1.05 fold enrichment (6-mer frequency, TF over GST control) in assay [2]; 1.04 fold enrichment (6-mer frequency, TF over GST control) in assay [3]; 1.01 fold enrichment (6-mer frequency, TF over GST control) in assay [8]; 1.1 fold enrichment (6-mer frequency, TF over GST control) in assay [6]; 1.02 fold enrichment (6-mer frequency, TF over GST control) in assay [4].

With TGGGTT, the binding signal was 1.17 fold enrichment (6-mer frequency, TF over GST control) in assay [5]; 1.06 fold enrichment (6-mer frequency, TF over GST control) in assay [2]; 1.05 fold enrichment (6-mer frequency, TF over GST control) in assay [7]; 1.01 fold enrichment (6-mer frequency, TF over GST control) in assay [8]; 1.02 fold enrichment (6-mer frequency, TF over GST control) in assay [6]; 1 fold enrichment (6-mer frequency, TF over GST control) in assay [4].

For GAACCA, the binding signal in assay [5] is 1.01 fold enrichment (6-mer frequency, TF over GST control); in assay [8] it was 1.01 fold enrichment (6-mer frequency, TF over GST control).

Regarding TGGCCC, the binding signal in assay [5] is 1.07 fold enrichment (6-mer frequency, TF over GST control); in assay [2] it was 1.12 fold enrichment (6-mer frequency, TF over GST control); in assay [7], 1.03 fold enrichment (6-mer frequency, TF over GST control); in assay [3] it was 1.01 fold enrichment (6-mer frequency, TF over GST control); in assay [8] it was 1.02 fold enrichment (6-mer frequency, TF over GST control); in assay [6], 1.03 fold enrichment (6-mer frequency, TF over GST control). Further, in assay [4], the binding signal was 1.06 fold enrichment (6-mer frequency, TF over GST control).

As for AACGTT, the binding signal in assay [5] is 1.11 fold enrichment (6-mer frequency, TF over GST control); in assay [2], 1.17 fold enrichment (6-mer frequency, TF over GST control); in assay [7], 1.12 fold enrichment (6-mer frequency, TF over GST control); in assay [3], 1.1 fold enrichment (6-mer frequency, TF over GST control); in assay [8] it was 1.16 fold enrichment (6-mer frequency, TF over GST control); in assay [6] it was 1.11 fold enrichment (6-mer frequency, TF over GST control). Besides, the binding signal in assay [4] was 1.19 fold enrichment (6-mer frequency, TF over GST control).

In the case of TTATTA, the binding signal is 1.11 fold enrichment (6-mer frequency, TF over GST control) in assay [5]; 1.07 fold enrichment (6-mer frequency, TF over GST control) in assay [2]; 1.12 fold enrichment (6-mer frequency, TF over GST control) in assay [7]; 1.11 fold enrichment (6-mer frequency, TF over GST control) in assay [3]; 1.13 fold enrichment (6-mer frequency, TF over GST control) in assay [8]; 1.14 fold enrichment (6-mer frequency, TF over GST control) in assay [6]. Moreover, in assay [4], the binding signal was 1.13 fold enrichment (6-mer frequency, TF over GST control).

As for ATCCAA, the binding signal in assay [5] was 1.2 fold enrichment (6-mer frequency, TF over GST control); in assay [2] it was 1.18 fold enrichment (6-mer frequency, TF over GST control); in assay [7], 1.22 fold enrichment (6-mer frequency, TF over GST control); in assay [3], 1.19 fold enrichment (6-mer frequency, TF over GST control); in assay [8], 1.11 fold enrichment (6-mer frequency, TF over GST control); in assay [6], 1.11 fold enrichment (6-mer frequency, TF over GST control). For the same sequence, the binding signal in assay [4] is 1.11 fold enrichment (6-mer frequency, TF over GST control).

On to AGTAAT, for which the binding signal in assay [5] was 1.07 fold enrichment (6-mer frequency, TF over GST control); in assay [2], 1.15 fold enrichment (6-mer frequency, TF over GST control); in assay [7], 1.1 fold enrichment (6-mer frequency, TF over GST control); in assay [3], 1.19 fold enrichment (6-mer frequency, TF over GST control); in assay [8], 1.2 fold enrichment (6-mer frequency, TF over GST control); in assay [6], 1.03 fold enrichment (6-mer frequency, TF over GST control). The binding signal in assay [4] is 1.15 fold enrichment (6-mer frequency, TF over GST control).

As for TGCCGA, the binding signal in assay [5] is 1.14 fold enrichment (6-mer frequency, TF over GST control); in assay [2], 1.08 fold enrichment (6-mer frequency, TF over GST control); in assay [7], 1.05 fold enrichment (6-mer frequency, TF over GST control); in assay [3] it was 1.15 fold enrichment (6-mer frequency, TF over GST control); in assay [6] it was 1.22 fold enrichment (6-mer frequency, TF over GST control); in assay [4], 1.28 fold enrichment (6-mer frequency, TF over GST control).

Turning to TCAGCA, the binding signal in assay [2] is 1.05 fold enrichment (6-mer frequency, TF over GST control); in assay [3] it was 1.11 fold enrichment (6-mer frequency, TF over GST control); in assay [4], 1.02 fold enrichment (6-mer frequency, TF over GST control).
